Measurements as given in PubChem BioAssay (Tox21).
Inconclusive results are not listed. Calls of active or inactive are those of the source. Unless noted, calls follow the shape of the full dose curve.

Tests used:
[1] = qHTS assay to identify small molecule agonists of the sonic hedgehog signaling (Shh) pathway (AID 1259368);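 also: NIH/3T3-derived 3T3Gli1-Luc cells carrying a stable Gli1-driven firefly luciferase reporter; series mostly up to about 92 µM; nearly all actives have a fitted effect of over 15% in size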
In short: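 Cells of a mouse NIH/3T3 clone stably expressing luciferase under the Gli1 transcriptional response element are exposed to test chemicals for 24 hr at 37 C. Pathway activation is detected as a rise in luminescence.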

[2] = qHTS assay to identify small molecule antagonists of the sonic hedgehog signaling (Shh) pathway (AID 1259369); also: nearly all actives have a fitted effect of over 45% in size
In short: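 Cells are plated and held 4hr at 37 C, compounds (DMSO) are pinned in, conditioned medium is added to stimulate the pathway, and after 24hr luciferase reagent is added for 30min before luminescence is read.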

[3] = qHTS assay to identify small molecule agonists of the androgen receptor (AR) signaling pathway in the presence of an antagonist - cell viability counter screen (AID 1259379; active = well fitted curve in the direction sought with a large enough effect in the repeat runs; an effect the other way counts as inactive or inconclusive;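 also: MDA-kb2 human breast cancer cells carrying an MMTV luciferase reporter; series mostly up to about 92 µM; nearly all actives have a fitted effect of over 25% in size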)
In short: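 Cytotoxicity is assessed by CellTiter-Fluor in MDA-kb2 cells carrying an MMTV-driven luciferase reporter. Cells receive 3.0uM nilutamide plus compounds at 15 concentrations and incubate 16 hr at 37C without CO2 before fluorescence reading.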

[4] = qHTS assay to identify small molecule agonists of the estrogen receptor beta (ER-beta) signaling pathway - cell viability counter screen (AID 1259380; active = well fitted curve in the direction sought with a large enough effect in the repeat runs; an effect the other way counts as inactive or inconclusive; also: nearly all actives have a fitted effect of over 30% in size)
In short: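 Cytotoxicity is measured in parallel with the reporter screen: after 16 hr compound exposure at 37C and a 2 hr LiveBLAzer step, CellTiter-Glo is added to the same ER-beta-UAS-bla HEK293T wells and luminescence read after 30 min.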

[5] = qHTS assay to identify small molecule antagonists of the estrogen receptor beta (ER-beta) signaling pathway - cell viability counter screen (AID 1259382; active = well fitted curve in the direction sought with a large enough effect in the repeat runs; an effect the other way counts as inactive or inconclusive; also: series mostly up to about 92 µM; nearly all actives have a fitted effect of over 55% in size)
In short: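 Cytotoxicity counter screen multiplexed with the beta-lactamase antagonist assay: GripTite HEK293T ER-beta-bla cells were treated 16 hr with test chemicals in the presence of 1nM 17-beta-estradiol, and viability was measured by CellTiter-Glo.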

[6] = target: Estrogen receptor (Homo sapiens) (UniProt P03372); assay: qHTS assay to identify small molecule agonists of the estrogen receptor alpha (ER-alpha) signaling pathway in the presence of an antagonist (AID 1259383); also: top concentration of the series differs between compounds; nearly all actives have a fitted effect of over 15% in size
In short: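 Agonist-mode confirmation in the presence of the ER antagonist ICI-182,780 at 10.0nM final. Breast-derived VM7Luc4E2 reporter cells were exposed to compounds for 22hr, and ERE-driven luciferase was quantified by luminescence.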

[7] = qHTS assay to identify small molecule agonists or antagonists of the thyroid stimulating hormone receptor (TSHR) signaling pathway - wild type cell line counter screen (AID 1259384)
In short: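 Wild-type HEK293 cells were plated 18 h at 37 C/5% CO2, pin-dosed with compound plus Ro20-1724 medium, held 30 min at room temperature, then given cAMP-d2 and anti-cAMP-cryptate; fluorescence was read after 1 h. Fifteen concentrations, triplicate.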

[8] = target: Thyrotropin receptor (Homo sapiens) (UniProt P16473); assay: qHTS assay to identify small molecule antagonists of the thyroid stimulating hormone receptor (TSHR) signaling pathway (AID 1259385); also: nearly all actives have a fitted effect of over 20% in size
In short: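 TSHR-HEK293 cells were plated and held 18 h at 37C/5% CO2, then given compound plus Ro20-1724 and stimulated with TSH at 1.5 ng/mL final. After 30 min at room temperature, cAMP was detected with cAMP-d2/anti-cAMP-cryptate (1 h) by fluorescence.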

[9] = qHTS assay to identify small molecule agonists of the estrogen receptor alpha (ER-alpha) signaling pathway in the presence of an antagonist - cell viability counter screen (AID 1259386; active = well fitted curve in the direction sought with a large enough effect in the repeat runs; an effect the other way counts as inactive or inconclusive;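 also: series mostly up to about 92 µM; cells exposed to compounds for 22 h at 37 °C before the viability read; nearly all actives have a fitted effect of over 30% in size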)
In short: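 Cytotoxicity was measured in parallel with the ERE-luciferase agonist screen, in the same wells. The cells were VM7Luc4E2, which endogenously express ER-alpha, and treatment was with compounds plus 10.0nM ICI-182,780 for 22hr.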

[10] = target: Progesterone receptor (Homo sapiens) (UniProt P06401); assay: qHTS assay to identify small molecule antagonists of the progesterone receptor (PR) signaling pathway (AID 1346795; active = well fitted inhibition curve with a large enough effect in the signal ratio in the repeat runs, not every such curve was filed as active; the % refers to the signal ratio)
In short: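 After 6 hr plating at 37C in 2% stripped-serum medium, PR-UAS-bla HEK293T cells got compounds, then 1 nM R5020. Sixteen hours later, LiveBLAzer substrate was applied for 2 hr at room temperature and fluorescence was recorded.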

[11] = qHTS assay to identify small molecule antagonists of the progesterone receptor (PR) signaling pathway - cell viability counter screen (AID 1346798; active = well fitted curve in the direction sought with a large enough effect in the repeat runs; an effect the other way counts as inactive or inconclusive; also: series mostly up to about 92 µM; nearly all actives have a fitted effect of over 50% in size)
In short: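 Viability was determined by ATP-based luminescence (CellTiter-Glo) in PR-UAS-bla HEK293T cells cultured in 2% charcoal-stripped serum and incubated 16 hr with compounds under R5020 stimulation.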

[12] = qHTS assay to identify small molecule agonists of the progesterone receptor (PR) signaling pathway - cell viability counter screen (AID 1346799); also: nearly all actives have a fitted effect of over 45% in size
In short: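 Viability was scored by ATP luminescence (CellTiter-Glo, 30 min, room temperature) in the same wells used for the reporter readout, after 16 hr compound exposure of PR-UAS-bla HEK293T cells.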

[13] = qHTS assay to identify small molecule antagonists of the TGF-beta/Smad signaling pathway - cell viability counter screen (AID 1346824; active = well fitted curve in the direction sought with a large enough effect in the repeat runs; an effect the other way counts as inactive or inconclusive; also: nearly all actives have a fitted effect of over 50% in size)
In short: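 SBE-bla HEK 293T cells were plated overnight at 37 C, then given compounds in DMSO plus TGF-beta1 (added as 0.25 ng/mL solution) for 5 hr. After the bla read, CellTiter-Glo was added to the same wells and luminescence read after 30 min at room temperature.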

[14] = qHTS assay to identify small molecule agonists of the TGF-beta/Smad signaling pathway - cell viability counter screen (AID 1346829; active = well fitted curve in the direction sought with a large enough effect in the repeat runs; an effect the other way counts as inactive or inconclusive; also: top concentration of the series differs between compounds; nearly all actives have a fitted effect of over 45% in size)
In short: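 In parallel with the Smad reporter read, viability of HEK 293T cells stably carrying SBE-bla is quantified by ATP luminescence following 5 hr compound treatment.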

[15] = qHTS assay to identify small molecule agonists of the TGF-beta/Smad signaling pathway (AID 1346859; active = well fitted activation curve with a large enough effect in the signal ratio in the repeat runs, not every such curve was filed as active; the % refers to the signal ratio; also: series mostly up to about 77 µM)
In short: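 Dual-wavelength fluorescence (460/530 nm emission) quantified beta-lactamase expression under the Smad binding element in HEK 293T cells following 5 hr compound treatment at 37 C.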

[16] = target: Estrogen receptor beta (Homo sapiens) (UniProt Q92731); assay: qHTS assay to identify small molecule antagonists of the estrogen receptor beta (ER-beta) signaling pathway (AID 1259378; active = well fitted inhibition curve with a large enough effect in the signal ratio in the repeat runs, not every such curve was filed as active; the % refers to the signal ratio)
In short: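 ER-beta-UAS-bla HEK293T (GripTite) cells in 2% charcoal-stripped FBS medium were preincubated 6 hr at 37C, dosed with compound, then stimulated with 1 nM E2 (final) for 16 hr; beta-lactamase reporter read by B/G FRET fluorescence after 2 hr substrate loading.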

[17] = target: Progesterone receptor (Homo sapiens) (UniProt P06401); assay: qHTS assay to identify small molecule agonists of the progesterone receptor (PR) signaling pathway (AID 1346784); also: nearly all actives have a fitted effect of over 30% in size
In short: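 The screen uses PR-UAS-bla HEK 293T cells in charcoal-stripped serum (2%). Compounds are applied for 16 hr at 37C after a 6 hr pre-incubation, and reporter activity is detected with a FRET beta-lactamase substrate after 2 hr at room temperature.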

[18] = target: Thyrotropin-releasing hormone receptor (Homo sapiens) (UniProt P34981); assay: qHTS assay to identify small molecule antagonists of the thyrotropin-releasing hormone receptor (TRHR) signaling pathway (AID 1346877; active = well fitted inhibition curve with a large enough effect in the repeat runs, not every such curve was filed as active; also: series mostly up to about 51 µM)
In short: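 Antagonism is measured as suppression of the calcium response to 1 nM TRH in TRHR-HEK293 cells that have been dye-loaded for 2 h at 37 °C after overnight plating. Each compound is tested at 15 concentrations in triplicate.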

[19] = target: Androgen receptor (Homo sapiens) (UniProt P10275); assay: qHTS assay to identify small molecule agonists of the androgen receptor (AR) signaling pathway in the presence of an antagonist (AID 1259381); also: nearly all actives have a fitted effect of over 15% in size
In short: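 Agonist-mode confirmation screen: human MDA-kb2 cells stably expressing luciferase under an MMTV promoter bearing AR and GR response elements, co-treated with 3.0uM nilutamide (final). Luminescence measured after 16hr compound incubation.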

Measured: Potency

Thyrotropin-releasing hormone receptor (Homo sapiens), sequence (P34981 whole entry, looked up): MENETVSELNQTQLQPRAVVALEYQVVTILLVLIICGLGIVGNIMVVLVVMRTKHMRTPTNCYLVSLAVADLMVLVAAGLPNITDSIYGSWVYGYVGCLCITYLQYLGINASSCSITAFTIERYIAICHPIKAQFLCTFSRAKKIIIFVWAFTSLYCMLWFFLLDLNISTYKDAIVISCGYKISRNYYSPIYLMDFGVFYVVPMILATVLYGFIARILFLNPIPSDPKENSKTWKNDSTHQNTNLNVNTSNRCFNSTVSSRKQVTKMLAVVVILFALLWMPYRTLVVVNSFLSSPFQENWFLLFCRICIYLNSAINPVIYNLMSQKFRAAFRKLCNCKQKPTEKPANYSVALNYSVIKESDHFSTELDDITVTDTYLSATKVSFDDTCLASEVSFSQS
Estrogen receptor (Homo sapiens), sequence (P03372 whole entry, looked up): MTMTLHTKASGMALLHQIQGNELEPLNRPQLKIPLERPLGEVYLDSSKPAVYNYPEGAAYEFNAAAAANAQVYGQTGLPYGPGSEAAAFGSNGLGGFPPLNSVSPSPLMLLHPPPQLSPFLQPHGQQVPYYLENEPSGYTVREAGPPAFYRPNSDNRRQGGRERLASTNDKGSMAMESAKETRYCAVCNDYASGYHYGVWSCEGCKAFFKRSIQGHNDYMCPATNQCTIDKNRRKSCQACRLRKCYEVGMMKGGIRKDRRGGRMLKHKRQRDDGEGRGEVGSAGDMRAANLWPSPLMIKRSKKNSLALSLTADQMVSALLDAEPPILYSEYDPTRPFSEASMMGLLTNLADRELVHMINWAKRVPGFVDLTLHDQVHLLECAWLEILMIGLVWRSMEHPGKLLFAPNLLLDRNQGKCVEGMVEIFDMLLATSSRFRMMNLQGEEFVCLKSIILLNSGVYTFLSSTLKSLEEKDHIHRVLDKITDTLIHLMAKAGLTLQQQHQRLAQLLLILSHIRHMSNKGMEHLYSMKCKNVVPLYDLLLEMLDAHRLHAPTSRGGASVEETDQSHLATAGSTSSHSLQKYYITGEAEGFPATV
Thyrotropin receptor (Homo sapiens), sequence (P16473 whole entry, looked up): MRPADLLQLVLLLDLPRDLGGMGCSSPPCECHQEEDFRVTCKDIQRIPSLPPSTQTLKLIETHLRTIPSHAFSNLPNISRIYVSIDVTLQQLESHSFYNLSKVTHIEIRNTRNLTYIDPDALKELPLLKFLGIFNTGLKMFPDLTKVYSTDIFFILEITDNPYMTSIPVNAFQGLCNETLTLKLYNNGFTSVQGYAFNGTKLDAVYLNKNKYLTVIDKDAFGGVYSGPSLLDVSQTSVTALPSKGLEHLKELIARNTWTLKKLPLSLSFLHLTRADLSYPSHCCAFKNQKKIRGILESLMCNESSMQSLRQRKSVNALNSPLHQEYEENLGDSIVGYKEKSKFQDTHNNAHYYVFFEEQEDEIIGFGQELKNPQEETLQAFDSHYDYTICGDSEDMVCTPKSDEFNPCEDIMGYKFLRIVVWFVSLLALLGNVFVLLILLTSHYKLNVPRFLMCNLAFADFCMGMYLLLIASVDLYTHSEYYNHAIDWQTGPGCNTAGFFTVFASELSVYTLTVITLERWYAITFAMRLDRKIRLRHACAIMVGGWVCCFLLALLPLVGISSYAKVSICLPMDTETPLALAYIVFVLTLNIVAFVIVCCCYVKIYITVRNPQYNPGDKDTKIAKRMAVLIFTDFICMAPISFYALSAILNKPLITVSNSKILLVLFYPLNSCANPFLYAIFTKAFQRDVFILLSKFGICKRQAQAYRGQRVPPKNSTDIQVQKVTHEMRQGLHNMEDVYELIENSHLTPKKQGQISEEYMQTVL
Progesterone receptor (Homo sapiens), sequence (P06401 whole entry, looked up): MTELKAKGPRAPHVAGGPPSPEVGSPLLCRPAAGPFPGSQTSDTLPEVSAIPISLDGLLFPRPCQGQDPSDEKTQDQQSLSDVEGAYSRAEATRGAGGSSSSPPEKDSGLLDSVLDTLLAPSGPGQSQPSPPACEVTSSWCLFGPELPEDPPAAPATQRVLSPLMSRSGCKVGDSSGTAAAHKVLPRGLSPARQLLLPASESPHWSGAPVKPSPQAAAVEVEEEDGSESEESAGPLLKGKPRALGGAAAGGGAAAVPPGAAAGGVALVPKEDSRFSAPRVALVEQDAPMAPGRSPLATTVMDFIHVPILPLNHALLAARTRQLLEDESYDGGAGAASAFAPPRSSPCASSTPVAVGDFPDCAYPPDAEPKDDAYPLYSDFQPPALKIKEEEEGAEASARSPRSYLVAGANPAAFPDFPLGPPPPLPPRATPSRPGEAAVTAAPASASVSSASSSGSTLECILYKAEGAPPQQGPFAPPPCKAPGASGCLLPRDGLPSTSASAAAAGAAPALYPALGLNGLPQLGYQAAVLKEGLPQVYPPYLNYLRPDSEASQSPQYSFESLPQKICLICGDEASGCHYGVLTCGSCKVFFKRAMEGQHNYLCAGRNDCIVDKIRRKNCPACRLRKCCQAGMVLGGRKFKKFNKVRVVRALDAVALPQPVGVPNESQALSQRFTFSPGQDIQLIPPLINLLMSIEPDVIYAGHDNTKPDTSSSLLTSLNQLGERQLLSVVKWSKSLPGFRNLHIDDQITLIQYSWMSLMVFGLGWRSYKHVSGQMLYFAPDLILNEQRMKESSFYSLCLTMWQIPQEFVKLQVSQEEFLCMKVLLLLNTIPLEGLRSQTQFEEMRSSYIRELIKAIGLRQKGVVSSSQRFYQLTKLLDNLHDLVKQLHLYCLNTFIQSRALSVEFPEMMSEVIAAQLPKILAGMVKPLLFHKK
Androgen receptor (Homo sapiens), sequence (P10275 whole entry, looked up): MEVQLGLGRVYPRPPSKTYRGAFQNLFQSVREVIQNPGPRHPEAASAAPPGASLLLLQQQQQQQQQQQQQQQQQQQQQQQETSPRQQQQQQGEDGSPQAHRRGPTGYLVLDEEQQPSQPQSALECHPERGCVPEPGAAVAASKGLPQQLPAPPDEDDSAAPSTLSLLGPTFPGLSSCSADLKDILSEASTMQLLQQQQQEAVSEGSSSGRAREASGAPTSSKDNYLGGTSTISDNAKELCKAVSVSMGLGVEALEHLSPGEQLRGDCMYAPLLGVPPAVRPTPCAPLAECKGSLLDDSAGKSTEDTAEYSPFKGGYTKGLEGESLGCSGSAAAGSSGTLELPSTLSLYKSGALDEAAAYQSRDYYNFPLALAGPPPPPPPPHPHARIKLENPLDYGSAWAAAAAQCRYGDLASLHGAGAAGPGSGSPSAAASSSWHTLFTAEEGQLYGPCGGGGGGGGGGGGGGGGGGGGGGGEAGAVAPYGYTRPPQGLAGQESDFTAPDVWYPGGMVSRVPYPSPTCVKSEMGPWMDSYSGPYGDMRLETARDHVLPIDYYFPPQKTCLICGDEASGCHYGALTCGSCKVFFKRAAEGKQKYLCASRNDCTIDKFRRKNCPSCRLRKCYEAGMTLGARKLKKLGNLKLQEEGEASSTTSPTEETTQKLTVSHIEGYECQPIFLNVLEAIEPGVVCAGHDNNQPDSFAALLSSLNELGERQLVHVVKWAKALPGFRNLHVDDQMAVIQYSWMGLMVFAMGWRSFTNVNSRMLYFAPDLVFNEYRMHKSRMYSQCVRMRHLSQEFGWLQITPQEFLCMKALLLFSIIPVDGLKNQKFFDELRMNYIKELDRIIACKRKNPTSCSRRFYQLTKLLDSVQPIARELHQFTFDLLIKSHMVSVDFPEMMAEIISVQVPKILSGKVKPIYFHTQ
Estrogen receptor beta (Homo sapiens), sequence (Q92731 whole entry, looked up): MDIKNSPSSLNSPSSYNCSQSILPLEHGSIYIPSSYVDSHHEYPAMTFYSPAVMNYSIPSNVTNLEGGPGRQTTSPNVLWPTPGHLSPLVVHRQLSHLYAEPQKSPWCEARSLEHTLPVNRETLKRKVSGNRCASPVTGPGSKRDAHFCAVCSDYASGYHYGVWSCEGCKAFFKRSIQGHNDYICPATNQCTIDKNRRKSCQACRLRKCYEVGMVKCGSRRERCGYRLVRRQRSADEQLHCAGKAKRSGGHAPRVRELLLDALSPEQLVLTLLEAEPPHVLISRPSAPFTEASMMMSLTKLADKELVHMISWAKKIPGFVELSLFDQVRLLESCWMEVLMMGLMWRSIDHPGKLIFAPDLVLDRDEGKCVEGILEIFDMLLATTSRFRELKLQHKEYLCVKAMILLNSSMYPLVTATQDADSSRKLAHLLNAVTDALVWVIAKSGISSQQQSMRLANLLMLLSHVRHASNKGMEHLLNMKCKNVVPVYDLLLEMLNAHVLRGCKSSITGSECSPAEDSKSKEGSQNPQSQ

Cc1cc(C)cc(OCC2CNC(=O)O2)c1 (configuration not stated)
not listed: [16] | [17] | [18] | [19]
inactive: all other assays above

O=C(O)c1ccccc1S
not listed: [18] | [19]
inactive: all other assays above

CC(C)COC(=O)c1ccccc1O
not listed: [11] | [13] | [16] | [19]
inactive: all other assays above

CC(C)CCOC(=O)CC(C)C
not listed: [5] | [7] | [8] | [16] | [19]
inactive: all other assays above

CC1(C)OC(=O)Nc2ccc(Br)cc21
not listed: [4] | [5] | [10] | [16]
inactive: all other assays above

CCCCCN(CCCCC)C(=O)C(CCC(=O)O)NC(=O)c1ccc(Cl)c(Cl)c1 (configuration not stated)
not listed: [4] | [10] | [11] | [12] | [16]
inactive: all other assays above

C=C(C)C(=O)NCCC[N+](C)(C)C
not listed: [8] | [11] | [16] | [18] | [19]
inactive: all other assays above

O=C1C(CCS(=O)c2ccccc2)C(=O)N(c2ccccc2)N1c1ccccc1 (configuration not stated)
not listed: [7] | [8] | [11] | [13] | [14] | [16] | [19]
inactive: all other assays above

CCO[Si](CCCN=C=O)(OCC)OCC
not listed: [4] | [16] | [19]
inactive: all other assays above
